What was measured:
Test in all cases: DAPPL (digital affinity profiling via proximity ligation, sequencing); 10 mM Tris-HCl pH 7.5, 50 mM NaCl, 1 mM DTT, 4% glycerol, room temperature, 30 min; GST-TFs on glutathione beads, 16-mer random dsDNA library, 0.1% formaldehyde crosslink after washing; high values mean tight binding
FLI1 = biological target: T1, FLI1 (Homo sapiens, UniProt Q01543 1-452); conditions: protein: recombinant; tags: N-terminal GST; dsDNA, one strand shown
T1 sequence: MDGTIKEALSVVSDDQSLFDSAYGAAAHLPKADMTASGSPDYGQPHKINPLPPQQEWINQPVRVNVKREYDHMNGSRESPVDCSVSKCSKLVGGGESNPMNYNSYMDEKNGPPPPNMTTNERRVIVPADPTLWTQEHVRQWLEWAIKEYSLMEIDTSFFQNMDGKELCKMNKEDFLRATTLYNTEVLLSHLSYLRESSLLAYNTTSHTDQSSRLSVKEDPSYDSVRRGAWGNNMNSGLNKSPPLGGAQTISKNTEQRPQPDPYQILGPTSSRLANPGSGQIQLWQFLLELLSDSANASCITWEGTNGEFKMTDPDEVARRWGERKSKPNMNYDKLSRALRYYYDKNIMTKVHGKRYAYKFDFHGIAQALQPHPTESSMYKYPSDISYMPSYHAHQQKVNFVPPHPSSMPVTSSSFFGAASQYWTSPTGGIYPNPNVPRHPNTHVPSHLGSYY
Outline: (§1)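 A tag-only sample was pooled with DNA-barcoded human transcription factors that had been expressed in yeast as GST fusions and captured on glutathione beads. The pools were incubated for 30 min at room temperature with 200 nmole of a random double-stranded 16-mer DNA library in Tris/NaCl/DTT/glycerol buffer, then washed, crosslinked with 0.1% formaldehyde, proximity-ligated (BsaI/T4 ligase, 1 h, 37 °C), PCR-amplified and sequenced on an Illumina NextSeq500. Binding signal is each hexamer's read frequency for a factor divided by its frequency for the tag-only sample.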

ELK1 = biological target: T2, ELK1 (Homo sapiens, UniProt P19419 1-428); conditions: protein: recombinant; tags: N-terminal GST; dsDNA, one strand shown
T2 sequence: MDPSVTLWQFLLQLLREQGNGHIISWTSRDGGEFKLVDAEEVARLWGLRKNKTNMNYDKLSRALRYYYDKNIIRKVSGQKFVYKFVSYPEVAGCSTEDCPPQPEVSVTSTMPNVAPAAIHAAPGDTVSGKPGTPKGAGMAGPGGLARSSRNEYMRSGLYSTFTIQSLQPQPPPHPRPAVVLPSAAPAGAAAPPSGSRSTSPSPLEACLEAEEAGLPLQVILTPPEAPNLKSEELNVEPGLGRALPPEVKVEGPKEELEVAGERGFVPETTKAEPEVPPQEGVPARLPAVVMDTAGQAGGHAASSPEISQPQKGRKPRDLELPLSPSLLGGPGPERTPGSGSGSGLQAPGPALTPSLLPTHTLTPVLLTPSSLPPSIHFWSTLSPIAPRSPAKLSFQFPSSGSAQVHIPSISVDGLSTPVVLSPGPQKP
Outline: as §1

GABPA = biological target: T3, GABPA (Homo sapiens, UniProt Q06546 1-454); conditions: protein: recombinant; tags: N-terminal GST; dsDNA, one strand shown
T3 sequence: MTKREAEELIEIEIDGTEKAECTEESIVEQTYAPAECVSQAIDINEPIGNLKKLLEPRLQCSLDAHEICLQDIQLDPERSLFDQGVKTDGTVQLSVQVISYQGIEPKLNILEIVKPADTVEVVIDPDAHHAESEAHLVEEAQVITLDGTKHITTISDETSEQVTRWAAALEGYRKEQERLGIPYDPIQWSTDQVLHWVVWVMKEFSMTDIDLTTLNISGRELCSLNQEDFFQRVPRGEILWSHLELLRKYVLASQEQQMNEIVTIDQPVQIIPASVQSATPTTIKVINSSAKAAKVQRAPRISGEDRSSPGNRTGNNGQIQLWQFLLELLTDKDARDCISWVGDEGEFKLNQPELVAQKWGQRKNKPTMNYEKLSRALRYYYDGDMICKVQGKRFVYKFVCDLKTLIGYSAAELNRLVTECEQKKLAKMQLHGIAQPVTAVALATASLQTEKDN
Outline: as §1

ERG = biological target: T4, ERG (Homo sapiens, UniProt P11308 1-479); conditions: protein: recombinant; tags: N-terminal GST; dsDNA, one strand shown
T4 sequence: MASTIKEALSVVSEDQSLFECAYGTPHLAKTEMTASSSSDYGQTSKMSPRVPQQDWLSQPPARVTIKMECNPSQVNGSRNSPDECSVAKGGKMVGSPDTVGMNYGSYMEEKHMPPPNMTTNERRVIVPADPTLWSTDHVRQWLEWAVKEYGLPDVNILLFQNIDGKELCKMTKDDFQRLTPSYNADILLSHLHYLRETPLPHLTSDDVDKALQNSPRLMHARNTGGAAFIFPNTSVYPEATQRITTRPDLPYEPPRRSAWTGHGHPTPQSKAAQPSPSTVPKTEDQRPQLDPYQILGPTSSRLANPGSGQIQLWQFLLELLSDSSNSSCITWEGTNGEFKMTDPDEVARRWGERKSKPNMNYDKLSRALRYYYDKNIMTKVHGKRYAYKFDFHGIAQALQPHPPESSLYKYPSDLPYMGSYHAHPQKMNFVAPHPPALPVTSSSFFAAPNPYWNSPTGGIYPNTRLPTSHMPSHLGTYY
Outline: as §1

ELF1 = ELF1 (Homo sapiens, UniProt P32519 1-619); conditions: protein: recombinant; tags: N-terminal GST; dsDNA, one strand shown
Sequence of ELF1 (P32519 whole entry): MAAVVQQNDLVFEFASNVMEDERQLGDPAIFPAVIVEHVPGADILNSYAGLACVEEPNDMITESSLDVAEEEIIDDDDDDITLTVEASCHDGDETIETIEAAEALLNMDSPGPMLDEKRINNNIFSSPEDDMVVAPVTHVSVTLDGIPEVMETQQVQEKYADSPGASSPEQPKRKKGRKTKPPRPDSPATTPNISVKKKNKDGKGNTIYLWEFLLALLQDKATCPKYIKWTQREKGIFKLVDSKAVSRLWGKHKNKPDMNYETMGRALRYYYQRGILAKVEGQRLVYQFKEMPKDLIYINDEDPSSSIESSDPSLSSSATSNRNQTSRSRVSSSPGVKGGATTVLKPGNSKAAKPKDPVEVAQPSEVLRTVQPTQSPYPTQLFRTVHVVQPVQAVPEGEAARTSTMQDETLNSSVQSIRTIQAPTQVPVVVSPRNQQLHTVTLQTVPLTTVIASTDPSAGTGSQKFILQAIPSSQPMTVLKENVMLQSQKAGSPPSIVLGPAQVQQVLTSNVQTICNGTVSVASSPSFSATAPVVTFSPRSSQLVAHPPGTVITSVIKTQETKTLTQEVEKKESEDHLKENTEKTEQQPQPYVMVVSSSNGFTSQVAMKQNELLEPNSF
Outline: as §1

EHF = biological target: T5, EHF (Homo sapiens, UniProt Q9NZC4 1-300); conditions: protein: recombinant; tags: N-terminal GST; dsDNA, one strand shown
T5 sequence: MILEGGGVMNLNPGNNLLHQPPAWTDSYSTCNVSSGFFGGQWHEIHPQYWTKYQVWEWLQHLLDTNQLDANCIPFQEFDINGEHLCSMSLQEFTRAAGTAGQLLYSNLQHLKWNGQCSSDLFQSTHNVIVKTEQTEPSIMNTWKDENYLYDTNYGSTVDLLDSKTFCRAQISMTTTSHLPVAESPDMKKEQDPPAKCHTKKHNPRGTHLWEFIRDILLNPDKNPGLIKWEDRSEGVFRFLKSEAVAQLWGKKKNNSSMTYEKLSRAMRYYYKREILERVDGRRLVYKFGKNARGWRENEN
Outline: as §1

ELK3 = biological target: T6, ELK3 (Homo sapiens, UniProt P41970 1-407); conditions: protein: recombinant; tags: N-terminal GST; dsDNA, one strand shown
T6 sequence: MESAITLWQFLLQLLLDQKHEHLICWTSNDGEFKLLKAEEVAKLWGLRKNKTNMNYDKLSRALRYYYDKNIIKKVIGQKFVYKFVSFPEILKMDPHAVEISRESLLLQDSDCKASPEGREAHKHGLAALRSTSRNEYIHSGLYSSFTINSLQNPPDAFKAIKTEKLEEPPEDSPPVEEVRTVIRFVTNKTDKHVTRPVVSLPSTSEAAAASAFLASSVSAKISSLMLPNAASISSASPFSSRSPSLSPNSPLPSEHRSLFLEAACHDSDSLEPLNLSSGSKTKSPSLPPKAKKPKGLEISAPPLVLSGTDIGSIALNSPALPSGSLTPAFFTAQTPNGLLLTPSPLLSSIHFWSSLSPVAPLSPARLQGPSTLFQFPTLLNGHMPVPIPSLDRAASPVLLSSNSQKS
Outline: as §1

FEV = biological target: T7, FEV (Homo sapiens, UniProt Q99581 1-238); conditions: protein: recombinant; tags: N-terminal GST; dsDNA, one strand shown
T7 sequence: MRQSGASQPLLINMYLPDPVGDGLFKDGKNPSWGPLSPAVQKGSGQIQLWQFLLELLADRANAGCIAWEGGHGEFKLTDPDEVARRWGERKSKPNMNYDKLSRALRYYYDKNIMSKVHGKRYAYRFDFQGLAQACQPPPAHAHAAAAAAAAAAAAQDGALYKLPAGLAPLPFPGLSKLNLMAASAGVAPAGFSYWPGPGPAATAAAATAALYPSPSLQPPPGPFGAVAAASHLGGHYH
Outline: as §1

ETV5 = ETV5 (Homo sapiens, UniProt P41161 1-510); conditions: protein: recombinant; tags: N-terminal GST; dsDNA, one strand shown
Sequence of ETV5 (P41161 whole entry): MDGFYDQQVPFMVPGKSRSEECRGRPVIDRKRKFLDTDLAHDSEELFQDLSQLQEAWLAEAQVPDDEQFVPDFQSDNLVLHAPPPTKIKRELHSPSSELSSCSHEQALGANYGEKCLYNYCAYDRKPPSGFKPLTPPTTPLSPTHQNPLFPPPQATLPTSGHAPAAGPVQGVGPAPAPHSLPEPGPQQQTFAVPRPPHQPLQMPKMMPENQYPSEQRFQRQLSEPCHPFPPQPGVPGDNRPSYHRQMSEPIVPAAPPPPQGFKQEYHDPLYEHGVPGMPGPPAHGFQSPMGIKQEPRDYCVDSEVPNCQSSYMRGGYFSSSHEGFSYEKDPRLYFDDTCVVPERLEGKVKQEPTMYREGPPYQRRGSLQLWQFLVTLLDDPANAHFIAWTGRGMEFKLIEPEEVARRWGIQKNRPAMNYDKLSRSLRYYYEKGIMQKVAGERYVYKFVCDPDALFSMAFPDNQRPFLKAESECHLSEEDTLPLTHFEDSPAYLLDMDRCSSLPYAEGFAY
Outline: as §1

HSF1 = HSF1 (Homo sapiens, UniProt Q00613 1-529); conditions: protein: recombinant; tags: N-terminal GST; chain copies: 3; dsDNA, one strand shown
Sequence of HSF1 (Q00613 whole entry): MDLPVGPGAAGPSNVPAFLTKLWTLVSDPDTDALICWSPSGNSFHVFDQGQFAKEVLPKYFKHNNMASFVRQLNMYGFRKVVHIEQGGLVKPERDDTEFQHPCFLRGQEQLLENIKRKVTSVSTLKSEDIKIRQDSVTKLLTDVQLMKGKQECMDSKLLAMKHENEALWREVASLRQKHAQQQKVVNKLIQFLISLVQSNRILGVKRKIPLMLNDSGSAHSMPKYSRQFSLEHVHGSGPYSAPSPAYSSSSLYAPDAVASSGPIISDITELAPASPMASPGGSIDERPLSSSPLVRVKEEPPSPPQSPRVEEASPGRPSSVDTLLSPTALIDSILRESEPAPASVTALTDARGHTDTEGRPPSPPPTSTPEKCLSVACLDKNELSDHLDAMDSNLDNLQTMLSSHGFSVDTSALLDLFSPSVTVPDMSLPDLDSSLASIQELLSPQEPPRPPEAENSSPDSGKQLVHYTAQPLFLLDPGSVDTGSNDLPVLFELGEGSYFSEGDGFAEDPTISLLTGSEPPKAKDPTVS
Outline: as §1

ELF4 = ELF4 (Homo sapiens, UniProt Q99607 1-663); conditions: protein: recombinant; tags: N-terminal GST; dsDNA, one strand shown
Sequence of ELF4 (Q99607 whole entry): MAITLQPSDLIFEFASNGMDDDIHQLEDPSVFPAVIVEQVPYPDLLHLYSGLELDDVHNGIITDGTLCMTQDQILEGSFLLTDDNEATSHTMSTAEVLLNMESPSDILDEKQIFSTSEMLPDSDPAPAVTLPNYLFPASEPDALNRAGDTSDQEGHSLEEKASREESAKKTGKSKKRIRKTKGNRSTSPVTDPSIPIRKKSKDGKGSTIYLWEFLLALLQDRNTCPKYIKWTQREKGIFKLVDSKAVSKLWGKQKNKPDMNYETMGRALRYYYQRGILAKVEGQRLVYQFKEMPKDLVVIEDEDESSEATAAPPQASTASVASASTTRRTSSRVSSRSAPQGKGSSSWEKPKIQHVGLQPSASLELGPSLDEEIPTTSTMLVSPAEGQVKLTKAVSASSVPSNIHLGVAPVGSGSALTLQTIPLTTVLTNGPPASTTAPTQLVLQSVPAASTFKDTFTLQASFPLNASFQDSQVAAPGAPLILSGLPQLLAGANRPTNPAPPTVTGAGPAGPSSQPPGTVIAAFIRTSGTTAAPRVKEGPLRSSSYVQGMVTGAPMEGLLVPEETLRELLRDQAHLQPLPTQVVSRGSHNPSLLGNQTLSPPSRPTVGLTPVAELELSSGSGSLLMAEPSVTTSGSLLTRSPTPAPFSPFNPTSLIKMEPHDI
Outline: as §1

ELK4 = biological target: T8, ELK4 (Homo sapiens, UniProt P28324-2 1-405); conditions: protein: recombinant; tags: N-terminal GST; dsDNA, one strand shown
T8 sequence: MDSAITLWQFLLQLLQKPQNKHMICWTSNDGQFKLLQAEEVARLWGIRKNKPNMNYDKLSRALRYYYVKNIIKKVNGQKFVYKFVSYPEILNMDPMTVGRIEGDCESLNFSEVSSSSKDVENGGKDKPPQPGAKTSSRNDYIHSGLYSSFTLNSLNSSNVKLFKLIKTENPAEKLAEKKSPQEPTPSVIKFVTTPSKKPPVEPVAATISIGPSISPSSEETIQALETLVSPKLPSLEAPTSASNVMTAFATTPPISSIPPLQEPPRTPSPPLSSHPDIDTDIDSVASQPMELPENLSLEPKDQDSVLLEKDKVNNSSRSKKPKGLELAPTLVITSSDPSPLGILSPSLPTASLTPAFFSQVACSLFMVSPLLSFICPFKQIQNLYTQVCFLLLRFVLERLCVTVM
Outline: as §1

CRX = CRX (Homo sapiens, UniProt O43186 1-299); conditions: protein: recombinant; tags: N-terminal GST; dsDNA, one strand shown
Sequence of CRX (O43186 whole entry): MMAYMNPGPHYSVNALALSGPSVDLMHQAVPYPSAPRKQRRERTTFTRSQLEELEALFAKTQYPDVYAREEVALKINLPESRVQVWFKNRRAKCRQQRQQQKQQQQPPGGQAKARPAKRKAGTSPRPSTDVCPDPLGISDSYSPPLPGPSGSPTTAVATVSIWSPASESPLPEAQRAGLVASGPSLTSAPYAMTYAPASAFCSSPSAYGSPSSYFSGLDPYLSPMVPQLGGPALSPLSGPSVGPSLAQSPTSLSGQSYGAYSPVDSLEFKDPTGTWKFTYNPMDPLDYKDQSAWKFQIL
Outline: as §1

ETV1 = ETV1 (Homo sapiens, UniProt P50549 1-477); conditions: protein: recombinant; tags: N-terminal GST; dsDNA, one strand shown
Sequence of ETV1 (P50549 whole entry): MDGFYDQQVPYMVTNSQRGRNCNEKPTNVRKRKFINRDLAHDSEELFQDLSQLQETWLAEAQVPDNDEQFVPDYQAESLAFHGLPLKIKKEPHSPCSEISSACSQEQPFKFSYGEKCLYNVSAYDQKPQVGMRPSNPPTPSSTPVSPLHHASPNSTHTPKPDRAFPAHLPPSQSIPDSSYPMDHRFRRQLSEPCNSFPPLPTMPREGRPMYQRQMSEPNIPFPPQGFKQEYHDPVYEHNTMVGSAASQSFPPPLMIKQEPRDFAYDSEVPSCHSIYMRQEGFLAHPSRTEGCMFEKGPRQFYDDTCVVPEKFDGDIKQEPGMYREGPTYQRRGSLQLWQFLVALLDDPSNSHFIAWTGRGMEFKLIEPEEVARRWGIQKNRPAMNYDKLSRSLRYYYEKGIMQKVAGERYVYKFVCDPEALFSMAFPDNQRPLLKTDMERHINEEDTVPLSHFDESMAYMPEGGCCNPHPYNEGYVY
Outline: as §1

ETV2 = biological target: T9, ETV2 (Homo sapiens, UniProt O00321 1-342); conditions: protein: recombinant; tags: N-terminal GST; dsDNA, one strand shown
T9 sequence: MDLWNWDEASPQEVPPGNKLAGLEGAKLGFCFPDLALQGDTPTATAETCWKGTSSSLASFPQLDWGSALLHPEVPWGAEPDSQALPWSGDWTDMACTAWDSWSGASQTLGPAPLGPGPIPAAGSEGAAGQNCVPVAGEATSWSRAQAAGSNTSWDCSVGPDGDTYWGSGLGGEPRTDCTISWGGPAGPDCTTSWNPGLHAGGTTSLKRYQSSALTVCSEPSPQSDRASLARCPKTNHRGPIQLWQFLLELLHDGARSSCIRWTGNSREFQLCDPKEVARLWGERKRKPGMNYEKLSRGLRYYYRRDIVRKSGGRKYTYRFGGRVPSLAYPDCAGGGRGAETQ
Outline: as §1

ELF3 = biological target: T10, ELF3 (Homo sapiens, UniProt P78545 1-371); conditions: protein: recombinant; tags: N-terminal GST; dsDNA, one strand shown
T10 sequence: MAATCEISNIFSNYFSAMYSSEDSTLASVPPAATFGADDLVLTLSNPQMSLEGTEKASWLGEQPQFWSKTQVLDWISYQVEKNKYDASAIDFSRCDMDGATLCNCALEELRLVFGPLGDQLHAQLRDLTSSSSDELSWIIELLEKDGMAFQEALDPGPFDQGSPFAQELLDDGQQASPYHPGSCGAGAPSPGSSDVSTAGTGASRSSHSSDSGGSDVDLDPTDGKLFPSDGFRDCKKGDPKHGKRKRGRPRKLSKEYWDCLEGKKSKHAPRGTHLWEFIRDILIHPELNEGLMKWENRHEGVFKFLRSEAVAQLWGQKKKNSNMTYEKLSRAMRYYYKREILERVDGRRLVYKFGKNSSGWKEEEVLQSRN
Outline: as §1

SPI1 = SPI1 (Homo sapiens, UniProt P17947 1-270); conditions: protein: recombinant; tags: N-terminal GST; dsDNA, one strand shown
Outline: as §1

SPIB = SPIB (Homo sapiens, UniProt Q01892 1-262); conditions: protein: recombinant; tags: N-terminal GST; dsDNA, one strand shown
Sequence of SPIB (Q01892 whole entry): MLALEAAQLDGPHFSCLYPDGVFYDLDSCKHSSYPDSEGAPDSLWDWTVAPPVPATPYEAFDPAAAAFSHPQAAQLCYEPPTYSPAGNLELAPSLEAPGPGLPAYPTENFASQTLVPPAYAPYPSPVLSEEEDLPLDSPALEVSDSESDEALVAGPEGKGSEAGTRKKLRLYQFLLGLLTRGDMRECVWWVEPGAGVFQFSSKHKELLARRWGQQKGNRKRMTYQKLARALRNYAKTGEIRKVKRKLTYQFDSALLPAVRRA
Outline: as §1

Sequence	binding signal (FLI1)	binding signal (ELK1)	binding signal (GABPA)	binding signal (ERG)	binding signal (ELF1)	binding signal (EHF)	binding signal (ELK3)	binding signal (FEV)	binding signal (ETV5)	binding signal (HSF1)	binding signal (ELF4)	binding signal (ELK4)	binding signal (CRX)	binding signal (ETV1)	binding signal (ETV2)	binding signal (ELF3)	binding signal (SPI1)	binding signal (SPIB)
ATCGCA	1.07 fold enrichment (6-mer frequency, TF over GST control)	1.07 fold enrichment (6-mer frequency, TF over GST control)	1.1 fold enrichment (6-mer frequency, TF over GST control)	1.03 fold enrichment (6-mer frequency, TF over GST control)	1.08 fold enrichment (6-mer frequency, TF over GST control)	1.02 fold enrichment (6-mer frequency, TF over GST control)	1.06 fold enrichment (6-mer frequency, TF over GST control)	1.01 fold enrichment (6-mer frequency, TF over GST control)	1 fold enrichment (6-mer frequency, TF over GST control)	1.03 fold enrichment (6-mer frequency, TF over GST control)	1.12 fold enrichment (6-mer frequency, TF over GST control)	1.06 fold enrichment (6-mer frequency, TF over GST control)	1.17 fold enrichment (6-mer frequency, TF over GST control)	1.06 fold enrichment (6-mer frequency, TF over GST control)				
GAACCA	1.02 fold enrichment (6-mer frequency, TF over GST control)	1.05 fold enrichment (6-mer frequency, TF over GST control)	1.05 fold enrichment (6-mer frequency, TF over GST control)		1.05 fold enrichment (6-mer frequency, TF over GST control)	1.08 fold enrichment (6-mer frequency, TF over GST control)			1.02 fold enrichment (6-mer frequency, TF over GST control)	1.03 fold enrichment (6-mer frequency, TF over GST control)	1.02 fold enrichment (6-mer frequency, TF over GST control)	1.06 fold enrichment (6-mer frequency, TF over GST control)		1 fold enrichment (6-mer frequency, TF over GST control)	1.02 fold enrichment (6-mer frequency, TF over GST control)	1.09 fold enrichment (6-mer frequency, TF over GST control)		
AGCTAA	1.08 fold enrichment (6-mer frequency, TF over GST control)	1.05 fold enrichment (6-mer frequency, TF over GST control)		1.06 fold enrichment (6-mer frequency, TF over GST control)	1.02 fold enrichment (6-mer frequency, TF over GST control)	1.08 fold enrichment (6-mer frequency, TF over GST control)	1.01 fold enrichment (6-mer frequency, TF over GST control)	1.03 fold enrichment (6-mer frequency, TF over GST control)	1.06 fold enrichment (6-mer frequency, TF over GST control)	1.27 fold enrichment (6-mer frequency, TF over GST control)	1.14 fold enrichment (6-mer frequency, TF over GST control)	1.1 fold enrichment (6-mer frequency, TF over GST control)	1.65 fold enrichment (6-mer frequency, TF over GST control)	1.1 fold enrichment (6-mer frequency, TF over GST control)	1.01 fold enrichment (6-mer frequency, TF over GST control)	1.09 fold enrichment (6-mer frequency, TF over GST control)	1.08 fold enrichment (6-mer frequency, TF over GST control)	1.01 fold enrichment (6-mer frequency, TF over GST control)
